# In all, about 370,000 compounds went through this assay and about 400 (0.11%) were called active. Only a selection was taken, and actives are over-represented in it overall. Unmarked numbers belong to inactive results.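 The calls were made as follows: active = activation at 10 µM reaching about 35% in either raw or pattern-adjusted values (limit read from the data); inactive = the rest.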
# Target: Atrial natriuretic peptide receptor 2 (Homo sapiens) (UniProt P20594)
# Test: human GC-B receptor activators, primary screen, HEK293 GC-B cells, cGMP TR-FRET, EC30 CNP (AID 1920062)
# Settings: at 10 µM, stronger effect = higher value, 0% at EC30 CNP, 100% saturating CNP
# Chain of Atrial natriuretic peptide receptor 2 (Homo sapiens) (P20594 whole entry, looked up): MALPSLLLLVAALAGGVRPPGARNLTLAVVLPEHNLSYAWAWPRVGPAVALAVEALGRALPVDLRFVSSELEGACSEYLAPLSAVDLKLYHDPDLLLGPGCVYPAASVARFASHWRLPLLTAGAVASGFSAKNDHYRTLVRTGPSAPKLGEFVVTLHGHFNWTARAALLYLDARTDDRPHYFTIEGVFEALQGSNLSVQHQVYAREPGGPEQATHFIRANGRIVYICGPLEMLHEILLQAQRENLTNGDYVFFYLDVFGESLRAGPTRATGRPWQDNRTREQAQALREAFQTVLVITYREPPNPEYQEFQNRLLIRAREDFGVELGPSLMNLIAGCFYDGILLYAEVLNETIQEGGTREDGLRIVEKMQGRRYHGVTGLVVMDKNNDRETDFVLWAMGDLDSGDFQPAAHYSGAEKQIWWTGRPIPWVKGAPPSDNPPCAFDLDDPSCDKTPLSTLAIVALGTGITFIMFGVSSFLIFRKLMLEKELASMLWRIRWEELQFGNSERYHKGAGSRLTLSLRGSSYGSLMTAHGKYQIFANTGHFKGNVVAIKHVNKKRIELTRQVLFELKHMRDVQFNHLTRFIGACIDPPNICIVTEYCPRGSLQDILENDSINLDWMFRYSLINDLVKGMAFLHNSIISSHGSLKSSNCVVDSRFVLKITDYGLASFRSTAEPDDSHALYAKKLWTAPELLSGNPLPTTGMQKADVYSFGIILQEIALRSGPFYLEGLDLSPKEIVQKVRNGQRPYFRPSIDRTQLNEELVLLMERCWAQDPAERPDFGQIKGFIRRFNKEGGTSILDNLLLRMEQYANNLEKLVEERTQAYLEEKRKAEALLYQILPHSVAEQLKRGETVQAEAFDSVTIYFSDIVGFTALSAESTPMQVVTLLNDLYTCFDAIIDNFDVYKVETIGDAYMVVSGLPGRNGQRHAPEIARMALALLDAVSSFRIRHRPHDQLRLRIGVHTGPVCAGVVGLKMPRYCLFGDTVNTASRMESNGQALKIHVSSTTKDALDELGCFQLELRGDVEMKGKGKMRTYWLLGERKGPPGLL
row,Compound,activation
1,COc1cccc(CNCCc2c[nH]c3ccccc23)c1OCc1ccccc1F,-11.1%
2,O=C(CCSc1ccccc1)N1CCN(c2ccccc2F)CC1,-0.35%
3,CC1(C)O[C@@H]2[C@H](O1)[C@@H](COS(=O)(=O)O)O[C@H]2n1ccc(=O)[nH]c1=O,1.28%
4,Nc1nnc(SCC(=O)NCC(=O)Nc2ccc(F)c(F)c2F)s1,-0.75%
5,Cc1nc(C(F)(F)F)ccc1C(=O)N1CCC1(C)C(=O)NS(=O)(=O)c1ccc(F)cc1F (centres undefined),1.28%
6,CN1CCN(S(=O)(=O)c2ccc(NC(=O)C3CCCO3)cc2)CC1 (centres undefined),1.58%
7,CC(=O)C[C@H](O)CC(=O)[C@@H]1OC(=O)[C@@H](C)C/C=C\Cc2ccccc21,5.5%
8,Nc1nc(SC23CC4CC(CC(C4)C2)C3)ns1,-0.97%
9,COc1cc(/C=C2/C(=O)ON=C2C)ccc1OCc1cccc(F)c1,38.1% (active)
10,COCCn1c(CN2CCC(Cc3ccccc3)CC2)nc2c1c(=O)n(C)c(=O)n2C,-2.04%
11,CC(=O)NC(Cc1ccc(F)cc1)C(=O)O (centres undefined),7.58%
12,CN(C(=O)CC(NC(=O)c1ccccc1)(c1ccccc1)c1ccccc1)c1ccccc1,-19.3%
13,CCN(CC)C(=O)C(=O)c1cn(CC(=O)NCc2ccc3c(c2)OCO3)c2ccccc12,-1.28%
14,C=CCN(Cc1ccc2c(c1)OCO2)C(C#CC1CC1)C(C)(C)C (centres undefined),-14.9%
15,CC(=O)c1cccc(NC(=O)CN2C(=O)c3cccnc3Oc3ccc(Cl)cc32)c1,-2.67%
16,COc1ccc(C(=O)OC(C)C(=O)NC2CCCC2)cc1S(=O)(=O)N1CCOCC1 (centres undefined),-5.5%
17,CCc1ccccc1S(=O)(=O)Cc1ccc(C(=O)NCCc2ccccc2)o1,2.27%
18,COc1cc(C2C(N3C(=O)c4ccccc4C3=O)C(=O)N2c2ccc(C)c(C)c2)cc(OC)c1OC (centres undefined),3.45%
19,CCc1nn(CCCC(=O)NC(C)c2ccccc2)c(=O)c2cc3occc3n12 (centres undefined),-9.68%
20,CCn1c(=O)c([N+](=O)[O-])c(NCc2ccc3c(c2)OCO3)c2ccccc21,38.9% (active)
21,Cc1ccccc1C(=O)OC1OC(=O)C(Cl)=C1Nc1ccccc1 (centres undefined),2.61%
22,CN(C)C(=O)c1cccc(-c2cnc3sc(NCc4ccc5c(c4)OCO5)nn23)c1,43% (active)

row,Compound,activation
1,COc1ccc(S(=O)(=O)N2CCOCC2)cc1NC(=O)CSc1nnc(NC2CC2)s1,56.9% (active)
2,CCCc1c(C)nc2scc(-c3ccc(Cl)cc3)n2c1=O,3.02%
3,COC(=O)c1ccc([C@@H](O)[C@H](C)C(=O)CC(=O)OC(C)(C)C)cc1,5.42%
4,Fc1cccc(Cc2c(-c3cccc(Cl)c3)nc3ccc(Br)cn23)c1,-1.56%
5,CCOC(=O)C1(Cc2ccccc2C)CCCN(C(=O)CN2C(=O)CSC2=O)C1 (centres undefined),1.31%
6,Cc1ccccc1C1=NC(C(F)(F)F)(C(F)(F)F)c2c(n(-c3ccc(F)cc3)c(=O)[nH]c2=O)N1,-3.86%
7,COc1ccc(S(=O)(=O)N2CCN(C)CC2)c(C)c1,-1.64%
8,Cc1cccc(N(C(=O)Cc2cccs2)C(C(=O)NCc2ccco2)c2ccncc2)c1 (centres undefined),-16%
9,Cc1ccc(C(=O)N2CCCC2)c(F)c1F,0.58%
10,O=C(Cn1nnc(-c2ccc3c(c2)OCO3)n1)NCc1ccco1,-0.02%
11,COC(=O)[C@@]12CCCCC3=C1N(CCC3)C(=O)[C@H]2CC(=O)NCc1cccc2ccccc12,-3.99%
12,Cc1ccc(S(=O)(=O)N2CCOCC2)cc1NC(=O)CSc1nnc(N)s1,-3.12%
13,Cc1nc(CNc2ncnc3ccc(-c4ccc5c(c4)OCO5)cc23)cs1,3.38%
14,CC(C)OC(=O)c1sc2nc3c(cc2c1N)C(=O)CCC3,16.4%
15,COc1cccc2cc(C(C)N(CCCN3CCOCC3)C(=O)Nc3ccc(Cl)cc3)oc12 (centres undefined),2.29%
16,CCN(CC(=O)NCc1cccs1)S(=O)(=O)c1ccc(NC(C)=O)cc1,5.26%
17,O=C(NNC(=S)Nc1ccc(F)cc1)[C@H]1C[C@@H]1c1ccccc1,2.74%
18,C/C=C/c1ccc(OCCOc2ccc(C=O)cc2OC)c(OC)c1,-3.69%
19,Cc1cc(C)n(-c2nc(O)cc(=O)[nH]2)n1,6.13%
20,CC(C)[C@H](NC(=O)c1ccc(F)cc1)C(=O)OCC(=O)NC(=O)c1cccn1C,-6.93%
21,CC1=C(C(N)=O)C(c2ccc(F)cc2)n2nc(CCCO)nc2N1 (centres undefined),12.2%
22,O=C1Nc2ccccc2NC(c2ccc3c(c2)OCO3)=C1N(Cc1ccc(F)cc1)C(=O)c1ccco1,-16.8%

# Reference: PubChem BioAssay AID1920062 (Sanford-Burnham Center for Chemical Genomics, 2024)
